Source: PubChem
Sampled rows, rich in hits. Any-hit rate of the full collection: about 1.4%.
MCL1 BIM primary = MCL1-BIM-BH3 interaction inhibition (human) | GST-MCL1 / FITC-Bim-BH3 fluorescence polarization | 320,000 tested, 0.68% active | inhibition, % at 10.9 µM | AID 2057 | Q07820;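 active = inhibition above the mean inhibition of all tested compounds plus 3 SD, set per campaign, cut at about 40% in these data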;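 also: 0% = DMSO wells and 100% = unlabeled Bim-BH3 peptide control; higher means more loss of mP so more displacement of Bim peptide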
Target sequence (Q07820 whole entry, looked up): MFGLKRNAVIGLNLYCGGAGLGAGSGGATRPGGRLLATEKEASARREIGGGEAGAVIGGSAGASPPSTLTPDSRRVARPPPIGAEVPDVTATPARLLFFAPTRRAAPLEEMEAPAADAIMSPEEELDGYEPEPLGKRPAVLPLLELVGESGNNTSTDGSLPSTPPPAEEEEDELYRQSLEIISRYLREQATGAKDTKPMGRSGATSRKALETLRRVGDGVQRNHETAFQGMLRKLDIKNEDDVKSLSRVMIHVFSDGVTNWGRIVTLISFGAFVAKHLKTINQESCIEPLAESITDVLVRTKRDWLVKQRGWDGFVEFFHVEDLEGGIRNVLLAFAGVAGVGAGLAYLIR
eLon inh = inhibits E. coli Lon protease. P0A9M0. purified E. coli Lon protease, fluorescence polarization. inhibition, % at 7.94 µM. 360,000 tested, 0.42% active; in the data active = inhibition above about 13%, passing the limit was not always enough;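 also: 0% = enzyme with probe and DMSO and 100% = no enzyme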
GLD-1 RNA inh = GLD-1-TGE RNA interaction inhibition (C. elegans); purified GLD-1 + fluorescein TGE RNA, fluorescence polarization; 320,000 tested, 0.44% active; inhibition, % at 5.96 µM; Q17339; AID 2280;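 active = percent inhibition above a per-plate cutoff, the plate mean of test compounds plus 3 SD, cut at about 30% in these data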;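 also: 0% = DMSO wells with GLD-1 and probe and 100% = wells lacking GLD-1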
MEX-5 binding = C. elegans MEX-5 TCR-2 RNA binding activity. 300,000 tested, 0.38% active. AID 1832. MEX-5/FITC-TCR2 RNA binding, fluorescence polarization; stronger effect = lower value. activity score (negative = inhibition of binding), % at 10 µM;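 active = inhibition past about -25% in most replicates, and total fluorescence under double the plate's negative control median, limit read from the data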;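 also: 0% = DMSO and -100% = 5 µM competing unlabeled TCR2 RNA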
Bcl-xL primary = blocks human Bcl-xL binding to Bim BH3 peptide; Q07817; 320,000 tested, 0.7% active; inhibition, % at 10.9 µM; GST-Bcl-xL / FITC-Bim BH3 peptide fluorescence polarization;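 active = inhibition above the mean of all tested compounds plus 3 SD, cutoff set per campaign, cut at about 30% in these data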;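 also: 0% = DMSO wells and 100% = unlabeled Bim-BH3 peptide competitor; inhibitors lower millipolarization by displacing the labeled peptide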
Target sequence (Q07817 whole entry, looked up): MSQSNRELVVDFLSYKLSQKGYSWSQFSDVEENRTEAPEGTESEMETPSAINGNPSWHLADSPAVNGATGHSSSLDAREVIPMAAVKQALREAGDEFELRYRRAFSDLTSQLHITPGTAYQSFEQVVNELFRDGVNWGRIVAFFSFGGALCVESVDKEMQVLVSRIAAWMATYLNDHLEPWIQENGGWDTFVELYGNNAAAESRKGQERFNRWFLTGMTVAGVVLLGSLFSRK
Active calls of the source: *.

How did O=C(CSc1nnc(-c2ccncc2)n1CC1CCCO1)Nc1nccs1 (configuration not stated) do in these assays?
MCL1 BIM primary: 2; eLon inh: 2; GLD-1 RNA inh: 47*; MEX-5 binding: 1; Bcl-xL primary: -2

What do the screens show for `CC1(C(=O)O)CCC(C(=O)Nc2cccc(F)c2)C1(C)C` (configuration not stated)?
MCL1 BIM primary: 0; eLon inh: 2; GLD-1 RNA inh: 4; MEX-5 binding: 2; Bcl-xL primary: 1

What do the screens show for `COC(=O)c1ccc(OC(=O)/C=C/c2ccco2)cc1`?
MCL1 BIM primary: 6; eLon inh: -4; GLD-1 RNA inh: 3; MEX-5 binding: -2; Bcl-xL primary: 0

Results for Cc1c2ccccc2nc2ccccc12 ?
MCL1 BIM primary: -1; eLon inh: -9; GLD-1 RNA inh: -9; MEX-5 binding: 0; Bcl-xL primary: -2

What do the screens show for `COc1ccc(C2=CC3=CC(=O)C(C)(O)C(=O)C3=CO2)cc1` (configuration not stated)?
MCL1 BIM primary: 27; GLD-1 RNA inh: 11; MEX-5 binding: -38*; Bcl-xL primary: 16

How did CCOc1cc(NC(=S)NCC2CCCO2)c(OCC)cc1NC(=O)c1ccccc1F (configuration not stated) do in these assays?
MCL1 BIM primary: -2; eLon inh: -12; GLD-1 RNA inh: 3; MEX-5 binding: 2; Bcl-xL primary: -1

What do the screens show for `O=C(O)c1ccc(-n2c(-c3cc(-c4ccco4)[nH]n3)n[nH]c2=S)cc1`?
MCL1 BIM primary: 38; eLon inh: 0; GLD-1 RNA inh: 3; MEX-5 binding: -92*; Bcl-xL primary: 9

Results for O=c1[nH][nH]c2cc(=O)n(-c3ccc(Cl)cc3)nc12 ?
MCL1 BIM primary: 23; eLon inh: -2; GLD-1 RNA inh: 2; MEX-5 binding: -32*; Bcl-xL primary: 20

Results for c1ccc(CCn2nnnc2CN2CCCc3ccccc32)cc1 ?
MCL1 BIM primary: 42*; eLon inh: 13; GLD-1 RNA inh: 5; MEX-5 binding: -6; Bcl-xL primary: 42*

How did O=C(COC(=O)c1cn(-c2ccccc2)nc1-c1ccc(F)cc1)Nc1ncc(Cl)cc1Cl do in these assays?
MCL1 BIM primary: 11; eLon inh: 2; GLD-1 RNA inh: -10; MEX-5 binding: -4; Bcl-xL primary: 12

How did COC(=O)CCC(=O)OC1(C)C(=O)C2=CN(CC(C)C)C(c3ccc(OC)cc3)=CC2=C(Br)C1=O (configuration not stated) do in these assays?
MCL1 BIM primary: 46*; GLD-1 RNA inh: 15; MEX-5 binding: -17; Bcl-xL primary: 43*

Results for Cc1ccc(C(=O)CSc2nc3c([nH]2)c(=O)n(C)c(=O)n3C)cc1 ?
MCL1 BIM primary: 18; eLon inh: -8; GLD-1 RNA inh: 3; MEX-5 binding: -30*; Bcl-xL primary: 10

Results for Cn1c(CC(=O)Nc2ccccc2F)nnc1SCC(=O)NC1CCCCC1 ?
MCL1 BIM primary: 3; eLon inh: -6; GLD-1 RNA inh: -8; MEX-5 binding: 2; Bcl-xL primary: 2

How did CC(=O)c1cccc(OC(=O)Oc2cccc(C(C)=O)c2)c1 do in these assays?
eLon inh: -6

Results for CCOc1cccc(C2C(C(=O)c3ccco3)=C(O)C(=O)N2c2nnc(C)s2)c1 (configuration not stated) ?
MCL1 BIM primary: 34; eLon inh: 16; GLD-1 RNA inh: 50*; Bcl-xL primary: 43*

What do the screens show for `COC/C=C/C1=CC2=CC(=O)C(C)(OC(=O)c3ccco3)C(=O)C2=CO1` (configuration not stated)?
MCL1 BIM primary: 60*; GLD-1 RNA inh: 31*; Bcl-xL primary: 27

How did Cc1ccn2cc(-c3cccc(NC(=O)C(C)C)c3)nc2c1 do in these assays?
MCL1 BIM primary: 1; eLon inh: 0; GLD-1 RNA inh: 4; MEX-5 binding: 0; Bcl-xL primary: 3

What do the screens show for `CN(C)Cc1ccccc1CNC(=O)c1ccc(Cl)c(S(=O)(=O)NC2CC2)c1`?
eLon inh: -3

Results for CCn1c(C)nc2cc(N)ccc21 ?
MCL1 BIM primary: 7; eLon inh: -13; GLD-1 RNA inh: -1; MEX-5 binding: -51*; Bcl-xL primary: 3

What do the screens show for `N#Cc1ccc[n+](CC(=O)c2ccc(Cl)cc2)c1`?
MCL1 BIM primary: 40; eLon inh: -2; GLD-1 RNA inh: 16; MEX-5 binding: -4; Bcl-xL primary: 33*

What do the screens show for `O=C1/C(=C/c2ccc(Br)cc2)Oc2cc(O)ccc21`?
MCL1 BIM primary: 24; eLon inh: -183; GLD-1 RNA inh: 76*; MEX-5 binding: -40*; Bcl-xL primary: 21

How did Cc1[nH]c2ccc(F)cc2c1CCNC(=O)C1CCCCC1C(=O)OCC(F)(F)F (configuration not stated) do in these assays?
MCL1 BIM primary: 8; eLon inh: 5; GLD-1 RNA inh: 2; MEX-5 binding: 1; Bcl-xL primary: 7

How did Cn1c(N)c(C(=O)CSc2nnc(C3CC3)n2-c2ccccc2)c(=O)[nH]c1=O do in these assays?
eLon inh: 5; GLD-1 RNA inh: -2

Results for CCOc1ccc(/C=C2\N=C(c3cccs3)OC2=O)cc1OC ?
MCL1 BIM primary: 1; GLD-1 RNA inh: -1; MEX-5 binding: inconclusive; Bcl-xL primary: -2

How did CN1/C(=C\C=C(/C#N)C(=O)Nc2ccccc2F)C(C)(C)c2ccccc21 do in these assays?
MCL1 BIM primary: -67; eLon inh: -74; GLD-1 RNA inh: -55; MEX-5 binding: -39*; Bcl-xL primary: -45

How did Cc1ccc(-c2nc3s/c(=C\c4ccco4)c(=O)n3n2)cc1 do in these assays?
MCL1 BIM primary: 18; eLon inh: -12; GLD-1 RNA inh: 7; MEX-5 binding: -1; Bcl-xL primary: 9

How did CCN(c1ccccc1)S(=O)(=O)c1ccc(C(=O)N(C)CCc2ccc(OC)c(OC)c2)cc1 do in these assays?
MCL1 BIM primary: 3; eLon inh: -2; GLD-1 RNA inh: 0; MEX-5 binding: 1; Bcl-xL primary: -2

Results for Cc1nnc(NC(=O)CSc2ncc(-c3ccccc3)[nH]2)s1 ?
MCL1 BIM primary: 0; eLon inh: -3; GLD-1 RNA inh: 4; MEX-5 binding: -7; Bcl-xL primary: 2

How did COc1cc(/C=N/NS(=O)(=O)c2ccc(C)c([N+](=O)[O-])c2)cc([N+](=O)[O-])c1O do in these assays?
MCL1 BIM primary: 5; eLon inh: 4; GLD-1 RNA inh: -5; MEX-5 binding: -8; Bcl-xL primary: 5
